# Rows were chosen to be rich in hits. Some 8% of all compounds tested hit in one or more screens of this group.
# SW480 rerep: A quantitative high throughput screen for small molecules that induce DNA re-replication in SW480 colon adenocarcinoma cells | AID 624297, 2012 | SW480 DNA re-replication, Hoechst DNA content imaging, 48 h | 1.8% of 340,000 active | Potency, µM (titrated, usually from 46.1 µM), for inactives: top-dose re-replication activation, usual class: activators; also: % of control where 0% means no effect; nearly all actives have a fitted effect of over 55% in size
#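 Cells (250 per well) received 23 nL compound or DMSO by pin tool and were kept 48 hr at 37 C, 5% CO2. Nuclei were then stained with Hoechst for 40 min and scanned for DNA content.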
# MCF10A rereplic: A quantitative high throughput screen for small molecules that induce DNA re-replication in MCF 10a normal breast cells. 2.9% of 350,000 active. Potency, µM (series often up to 46.1 µM), without a hit: at the top dose activity, positive = re-replication, usual class: activators. MCF 10A DNA re-replication, Hoechst nuclear intensity, 48 h; also: % of control where 0% means no effect; nearly all actives have a fitted effect of over 50% in size
# HT1080 IDH1KD tx: qHTS for induction of synthetic lethality in tumor cells producing 2HG: qHTS for the HT-1080-IDH1KD cell line | Potency, µM (series often up to 46.1 µM), for inactives: at the top dose activity, negative = toxicity, most hits filed as cytotoxic | AID 686971, 2013 | 2% of 360,000 active | HT-1080 IDH1 knockdown viability, ATP luminescence, 48 h;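 also: 0% = DMSO wells and -100% = cell-free medium wells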
#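 Knockdown cells (IDH1KD HT-1080) received compounds 2 h after plating at 750 cells/well and were kept 48 h at 37 °C in 5% FBS RPMI. A CellTiter-Glo luminescence read gave % activity for curve fitting.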
# HT1080-NT tox: qHTS for induction of synthetic lethality in tumor cells producing 2HG: qHTS for the HT-1080-NT fibrosarcoma cell line | Potency, µM (doses to about 46.1 µM), inactives show at the highest dose activity, negative = less viability, most hits filed as cytotoxic | 1.6% of 360,000 active | HT-1080-NT fibrosarcoma viability, CellTiter-Glo ATP luminescence, 48 h;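 also: NT is the 2HG producing partner of a matched IDH1 knockdown line; 0% = DMSO-treated cells and -100% = media-only wells without cells; nearly all actives have a fitted effect of over 55% in size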
#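 Toxicity toward the 2HG-producing NT line was scored as %Activity, normalised to DMSO and no-cell wells, from CellTiter-Glo luminescence after 48 hours' treatment.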
# KB-3-1 cytotox: qHTS assay for MDR1-selective chemotherapeutics: Primary screen using the parental adenocarcinoma cell KB-3-1. KB-3-1 viability, CellTiter-Glo ATP luminescence, 72 h. Potency, µM (titrated, usually from 46.1 µM), most hits filed as cytotoxic. 1.4% of 400,000 active; also: % is scaled to controls: 0 for no effect and ±100 for the full control effect; nearly all actives have a fitted effect of over 60% in size
#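 72 h, 37 °C compound treatment of KB-3-1 parental cells; CellTiter-Glo added, 10 min, luminescence read. Data corrected against DMSO-only plates and normalized before curve fitting.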
# KB-V1 MDR tox: qHTS assay for MDR1-selective chemotherapeutics: Primary screen using the drug-selected MDR subline cells KB-V1. Potency, µM (top dose mostly 46.1 µM), hits mostly cytotoxic. AID 1347076, 2019. 3.4% of 400,000 active. KB-V1 MDR cells viability, CellTiter-Glo, 72 h; also: % is scaled to controls: 0 for no effect and ±100 for the full control effect; nearly all actives have a fitted effect of over 60% in size
#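 Cells of the MDR subline KB-V1 are plated, dosed with compound at multiple concentrations, and incubated 72 h at 37 degrees C; CellTiter-Glo is then added and luminescence read after 10 min.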
# * hit, by the source's call; i = inactive; ? = inconclusive; . = not tested or not shown. Calls follow the shape of the dose curve; as a rule, active = well fitted curve in the direction sought with a large enough effect; inconclusive = small, poorly fitted or top-dose-only effect, or another doubt; inactive = no such curve, though single readings can be large; an effect the other way counts as inactive or inconclusive. Potency is read from the fitted curve at half-maximal effect.
SMILES,SW480 rerep,MCF10A rereplic,HT1080 IDH1KD tx,HT1080-NT tox,KB-3-1 cytotox,KB-V1 MDR tox
Cc1ccc2oc(-c3ccc(C)c(NC(=O)Cc4cccs4)c3)nc2c1,-38%,2%,-15%,-2%,i,?
Cc1ccc2nc(-c3ccc(C)c(NC(=O)COc4ccc(Cl)cc4)c3)oc2c1,.,.,.,.,i,i
O=C(Cn1cc([N+](=O)[O-])cn1)Nc1nc2ccccc2s1,?,21µM*,16%,-2%,i,i
O=C(NN1CCOCC1)c1cc(-c2cccc(Cl)c2)nc2ccccc12,-1%,-3%,-11%,4%,i,12µM*
CCCC(c1nnnn1Cc1ccco1)N1CCN(c2ccccc2)CC1 (stereo not drawn),-3%,-6%,7%,10%,i,i
O=c1[nH]c(Nc2nc3ccccc3o2)nc2c1CCCC2,3%,-30%,4µM*,2.2µM*,i,?
Nc1ccccc1SCC1CSc2nc3ccccc3c(=O)n21 (stereo not drawn),-4%,-7%,1%,10%,i,i
CCOC(=O)[C@]12CCC=C1N(Cc1cccc3ccccc13)C(=O)[C@H](CC(=O)NCc1ccccc1)C2,.,.,-26%,-13%,i,?
CCc1ccccc1Nc1cc(C(=O)NCCc2ccccc2)c2ccccc2n1,.,.,.,.,i,i
COc1cc2c(cc1OC)CN(C(=O)c1ccc([N+](=O)[O-])o1)CC2,6.5µM*,?,?,13µM*,i,?
CC(C)C(Cl)=NOC(=O)Nc1ccc(F)cc1,?,3.3µM*,16µM*,-8%,i,i
O=C(COC(=O)c1cc(-c2ccccc2)nc2ccccc12)Nc1ccc2c(c1)OCO2,11%,5.2µM*,-7%,-4%,i,?
COc1cccc(-c2cc(NC=O)c3ncc(-c4cc(OC)c(OC)c(OC)c4)n3c2)c1,.,.,?,?,1µM*,2.1µM*
c1cc(-c2cc3nc(NC4CCCCC4)ccn3n2)ccc1OCCN1CCOCC1,.,.,21µM*,21µM*,?,?
OC[C@H]1O[C@@](CO)(O[C@H]2O[C@H](CO)[C@@H](O)[C@H](O)[C@H]2O)[C@@H](O)[C@@H]1O,3%,3%,.,.,.,.
CCCC1=C(C(=O)OCC)C(c2cccs2)n2ncnc2N1 (stereo not drawn),-13%,4%,0%,17%,i,?
Cc1ccc2nc(C(F)(F)F)c(C#N)c(N)c2c1,?,3.3µM*,10µM*,?,?,?
O=C(c1ccco1)N1CCN(C(=O)c2ccc(COc3ccc4c(c3)CCC4)o2)CC1,-2%,3%,-15%,-2%,i,16µM*
S=C(N/N=C/c1ccccc1Cl)Nc1ccccc1,?,10%,4µM*,14µM*,i,i
COC(=O)c1ccc2c(=O)n(CCc3ccc(S(N)(=O)=O)cc3)c(SCC(=O)C(C)(C)C)nc2c1,.,.,.,.,i,i
CCCCN(CC)CCNC(=O)Cn1cnc2sc(C)c(S(=O)(=O)N3CCN(c4ccccc4OC)CC3)c2c1=O,.,.,.,.,i,?
CC(=O)N1CCN(Cc2nc3cc(NC(=O)Cn4nc(C)c5ccccc5c4=O)ccc3n2C)CC1,10%,27%,1%,-5%,i,i
CCCCCCCCN1[C@@H](CC(=O)O)c2cc(C(F)(F)F)ccc2S1(=O)=O,?,22%,-14%,-8%,i,i
CCSc1ccc(C(=O)Nc2cccc(C)n2)cc1[N+](=O)[O-],-57%,-57%,-9%,-1%,?,?
CCN1CCN(C(=O)c2cnn3c(C(F)F)cc(-c4ccc(C)cc4)nc23)CC1,0%,6%,-1%,5%,i,i
SMILES,SW480 rerep,MCF10A rereplic,HT1080 IDH1KD tx,HT1080-NT tox,KB-3-1 cytotox,KB-V1 MDR tox
CC(C)C1N=C(c2ccc3c(c2)OCO3)CC(c2ccccc2O)N1 (stereo not drawn),?,21µM*,?,?,?,?
CC(=NCc1cccc(Cl)c1)c1nc(-c2ccco2)oc1O,-9%,?,-5%,1%,5.8µM*,i
COc1ccc(S(=O)(=O)N(CC(=O)NCc2ccc(C)cc2)c2ccc(Cl)cc2)cc1,.,.,.,.,i,i
CCSC(=O)N1c2ccc(OC)cc2C=CC1C#N (stereo not drawn),?,1.2µM*,?,0.46µM*,0.65µM*,0.73µM*
Cc1cc(C)c(C#N)c(Sc2nc(C)c([N+](=O)[O-])c(C)c2C#N)n1,.,.,4.6µM*,16µM*,?,i
CC[C@H](C)[C@H]1O[C@]2(CC[C@@H]1C)C[C@@H]1C[C@@H](C/C=C(\C)[C@H](O[C@@H]3C[C@H](OC)[C@H](O[C@@H]4C[C@H](OC)[C@@H](O)[C@H](C)O4)[C@H](C)O3)[C@@H](C)/C=C/C=C3\CO[C@@H]4[C@H](O)C(C)=C[C@@H](C(=O)O1)[C@]34O)O2,-1%,?,.,.,.,.
Cc1cc(C)cc(NC(=O)C2CCCN(S(=O)(=O)c3cccc4nsnc34)C2)c1 (stereo not drawn),.,.,.,.,i,i
CCC(C)(C)NC(=O)/C=C/c1ccc(OC)c(S(=O)(=O)N2CCOCC2)c1,.,-6%,7%,11%,i,i
CC(C)(C)c1ccc(S(=O)(=O)Nc2cccc(C3OCCCO3)c2)cc1,-3%,-1%,-8%,-2%,i,15µM*
Cc1ccc(NC(=O)CN2C(=O)c3cccnc3Oc3ccc(Cl)cc32)cc1,.,.,.,.,i,i
COc1ccc(C2CC(c3ccccc3)=NN2S(=O)(=O)c2ccccc2)cc1 (stereo not drawn),?,20%,-7%,-4%,i,i
NNC(=O)c1oc2nc(-c3ccc(Cl)cc3)cc(-c3ccccc3)c2c1N,23µM*,8.2µM*,?,-21%,?,i
COc1c(O)cc(O)c2c(=O)cc(-c3ccccc3)oc12,-4%,16µM*,-6%,-10%,i,?
CCc1nc2ccc(C(=O)N(C)CCCN(C)C)cn2c1N(C)Cc1cc2ccccc2s1,.,.,16µM*,18µM*,i,i
COc1ccc(-c2noc(-c3ccc(NCCc4ccccc4)c([N+](=O)[O-])c3)n2)cc1OC,.,.,.,.,i,i
O=[N+]([O-])c1ccc(/C=C/c2ccnc3ccccc23)c([N+](=O)[O-])c1,.,.,.,.,i,i
CCOC(=O)c1c(-c2ccc(C)o2)csc1NC(=O)CSc1nncs1,0%,3%,?,?,i,15µM*
CCc1cccc(C)c1NC(=O)Cn1cc2c(n1)CCCC2,.,.,.,.,i,i
CCC(=O)NC(Nc1sc2c(c1C(=O)OC)CCC2)C(Cl)(Cl)Cl (stereo not drawn),-6%,?,1%,1%,?,23µM*

# From PubChem BioAssay
